Our source for the inhibition values is PubChem BioAssay AID504329 (Southern Research Specialized Biocontainment Screening …, 2011).

Each structure is given as a SMILES string. Several values for one entry are separate records, joined by “and”; a condition that tells them apart may be missing. Equal values may be shown once. Out of some 340,000 compounds screened, about 1,000 (0.29%) were called active. No stated cut-off is given here; in the data, inconclusive means inhibition above about 27% without an active follow-up result; inactive means below that. The list is a sample of the results. Results with a measured potency or affinity are listed apart.

This assay in a line: H1N1 influenza NS1A inhibitors, functional cell based assay (AID 504329). To be noted: percent inhibition, at 12.5 µM, stronger effect = higher value.
For `COc1ccccc1Nc1ccc(S(=O)(=O)N2CCCCC2)cc1[N+](=O)[O-]`, the inhibition (in general, the drop in the measured response relative to a control, in per cent) was 22.4% (inactive).

Consider `COc1ccc(Nc2ccc(S(=O)(=O)N3CCCCC3)cc2[N+](=O)[O-])cc1`, for which the inhibition is 21% (inactive).

Consider `COc1ccc(Nc2ccc(S(=O)(=O)N3CCCCC3)cc2[N+](=O)[O-])cc1Cl`, for which the inhibition is 21% (inactive).

Take `COc1cc(Nc2ccc(S(=O)(=O)N3CCN(C)CC3)cc2[N+](=O)[O-])cc(OC)c1`: the inhibition is 18.2% (inactive).

Regarding `CSCCC(NS(=O)(=O)c1cccc(C(F)(F)F)c1)C(=O)N(C)Cc1ccc2c(c1)OCCO2` (centres undefined), the inhibition was -15.2% (inactive).

Turning to `C/C(=N\Nc1ccccc1)c1c(O)n(-c2ccccc2)c(=O)[nH]c1=O`, the inhibition was -15.4% (inactive).

With `N#C/C(=C/c1ccccc1[N+](=O)[O-])c1nc(C2CC2)cs1`, the inhibition was 16.5% (inactive).

For `N#C/C(=C\c1ccc([N+](=O)[O-])cc1)c1nc(C2CC2)cs1`, the inhibition was -3.47% (inactive).

As for `CN(CC(=O)NC(=O)NC1CCCCC1)c1ccccc1`, the inhibition was -19.7% (inactive).

Turning to `CCCc1nnc(SCC(=O)Nc2cc(C)on2)n1CCOC`, the inhibition was -2.31% (inactive).

Turning to `O=C(O)c1cc(S(=O)(=O)N2CCCCC2)sc1Cl`, the inhibition is 0.17% (inactive).

Turning to `Cc1[nH]n(-c2ccccc2)c(=O)c1N=Nc1ccccc1`, the inhibition was -4.27% (inactive).

`Nc1[nH]n(-c2ccccc2)c(=O)c1N=Nc1ccccc1`: the inhibition was 20.9% (inactive).

In the case of `Cc1[nH]n(-c2ccccc2)c(=O)c1N=Nc1ccc2c(c1)OCO2`, the inhibition is 1.81% (inactive).

Consider `Cc1[nH]n(-c2ccccc2)c(=O)c1N=Nc1c(Cl)cccc1Cl`, for which the inhibition was -0.23% (inactive).

With `Cc1[nH]n(-c2ccccc2)c(=O)c1N=Nc1ccc(Cl)cc1`, the inhibition was 1.98% (inactive).

With `Nc1[nH]n(-c2ccccc2)c(=O)c1N=Nc1ccc2c(c1)OCO2`, the inhibition was -20.9% (inactive).

For the compound `Cc1[nH]n(-c2ccccc2)c(=O)c1N=Nc1ccccc1O`, the inhibition is 27.8% (inactive).

For `Cc1ccc(N=Nc2c(C)[nH]n(-c3ccccc3)c2=O)cc1Br`, the inhibition is 2.46% (inactive).

On to `Cc1noc(C)c1CSc1nnc2scc(-c3ccccc3)n12`, for which the inhibition is 0.06% (inactive).

As for `Cc1ccc(S(=O)(=O)NCCNC(=O)C2CCCNC2=O)cc1` (centres undefined), the inhibition is -2.4% (inactive).

Consider `NNC(=O)COc1cccc(C(F)(F)F)c1`, for which the inhibition was -3.83% (inactive).

For `CC(C)CC(=O)C(=O)O`, the inhibition was 1.46% (inactive) and 3.24% (inactive).

`O=C(COC(=O)c1cccc(-n2cnnn2)c1)c1ccc(F)cc1`: the inhibition is -2.74% (inactive).

With `Cc1ccccc1-c1cccc([C@@H]2C[C@H]3[C@H](CON3C)CN2S(=O)(=O)c2ccccc2C)c1`, the inhibition was -6.53% (inactive).

Turning to `Cc1ccc(S(=O)(=O)N2CCOCC2)cc1NC(=O)CNCc1ccccc1Cl`, the inhibition is -1.72% (inactive).

For `COc1ccccc1CNCC(=O)Nc1cc(S(=O)(=O)N2CCCCCC2)ccc1Cl`, the inhibition is 2.82% (inactive).

On to `Cc1ccc(S(=O)(=O)N2CCOCC2)cc1NC(=O)CSc1ccccn1`, for which the inhibition was -3.06% (inactive).

Consider `O=C(CNCc1ccncc1)Nc1cc(S(=O)(=O)N2CCCCC2)ccc1Cl`, for which the inhibition is -4.7% (inactive).

Consider `CS(=O)(=O)c1ccc(-c2cccc(NC(=O)COc3ccc(Cl)cc3)c2)nn1`, for which the inhibition is 7.16% (inactive).

As to `Fc1ccc(Oc2nccc(-c3ccc(Cl)cc3)n2)cc1`, the inhibition is -2.98% (inactive).

With `CCN(C[C@H]1N[C@@](CC)(C(=O)OC)[C@H]2C(=O)N(Cc3ccccc3)C(=O)[C@@H]12)C(=O)C1CCCCC1`, the inhibition is -2.32% (inactive).

For the compound `O=C(NNC(=O)c1ccccc1Br)c1ccc2nc[nH]c2c1`, the inhibition is 22.1% (inactive).

For the compound `CCOC(=O)C1(CC)NC(c2ccc(N(C)C)cc2)C2C(=O)N(C)C(=O)C21` (centres undefined), the inhibition was 9.29% (inactive).

In the case of `CCOc1ccc2c(c1)-c1c(ssc1=S)C(C)(C)N2C(=O)c1ccco1`, the inhibition was 1.84% (inactive).

`COc1ccc2c(c1)-c1c(ssc1=S)C(C)(C)N2S(=O)(=O)c1ccc(C)cc1`: the inhibition was 17.8% (inactive).

`CCN(CC(=O)Nc1c(F)cccc1F)C(=O)CSc1ccccc1`: the inhibition is -8.64% (inactive).

As for `COc1cccc(/C=N/Nc2cc(Cl)nc(C)n2)c1O`, the inhibition was -12.7% (inactive).

Take `Clc1ccccc1/C=N/Nc1cc(N2CCOCC2)ncn1`: the inhibition is 17.6% (inactive).

Turning to `COc1ccc(/C=N/Nc2cc(OC)ncn2)cc1`, the inhibition is 3.33% (inactive).

`Oc1ccccc1/C=N/Nc1ccnc(SCc2ccccc2)n1`: the inhibition is -3.79% (inactive).

In the case of `COc1ccc(/C=N/Nc2cc(N3CCOCC3)ncn2)c(OC)c1`, the inhibition was -0.39% (inactive).

Take `Oc1ccccc1/C=N/Nc1cccc2cccnc12`: the inhibition is -0.48% (inactive).

On to `COc1cc(N/N=C/c2ccc(N(C)C)cc2)ncn1`, for which the inhibition was -5.63% (inactive).

In the case of `COc1cccc(/C=N/Nc2c(Cl)cncc2Cl)c1O`, the inhibition is 1.36% (inactive).

Consider `CCN(C(=O)COC(=O)Cc1c[nH]c2ccccc12)C1CCS(=O)(=O)C1` (centres undefined), for which the inhibition is 2.01% (inactive).

Take `Cc1ccc(NC(=O)CSc2nc3ccccc3c(=O)[nH]2)cc1[N+](=O)[O-]`: the inhibition was 5.04% (inactive).

As for `COc1ccccc1NC(=O)NNC(=O)CCc1ccccc1`, the inhibition is -10.3% (inactive).

Turning to `COc1ccc(NC(=S)N(CCCN2CCOCC2)Cc2cn(C)c3ccccc23)cc1OC`, the inhibition is 2.8% (inactive).

Regarding `COc1ccc(OCc2nnc(SCc3ccc(C(=O)O)cc3)o2)cc1`, the inhibition is 5.27% (inactive).

Take `O=C(NC1CCCC1)C(c1ccc(F)cc1)N(C(=O)c1csnn1)c1ccccc1F` (centres undefined): the inhibition is -6.01% (inactive).

On to `Cn1cc(CN2CCC(n3nccc3NC(=O)CCCc3ccccc3)CC2)cn1`, for which the inhibition is -14% (inactive).

In the case of `COc1ccc(-c2cc(C(=O)NCCN3CCOCC3)c3ccccc3n2)cc1OC`, the inhibition is 23% (inactive).

Take `O=C(CSc1nnc(Nc2ccccc2)s1)Nc1cccc(S(=O)(=O)N2CCCCC2)c1`: the inhibition is -4.99% (inactive).

With `CS(=O)(=O)Nc1ccccc1C(=O)OCC(=O)N1CCC(c2ccccc2)=N1`, the inhibition was -6.95% (inactive).

As for `O=C(CCS(=O)(=O)c1ccccc1)Nc1nc(-c2ccc(F)cc2)cs1`, the inhibition is -4.12% (inactive).

On to `Cc1ccc(S(=O)(=O)CCC(=O)Nc2nc(-c3ccccn3)cs2)cc1`, for which the inhibition is 7.88% (inactive).

In the case of `O=C(CCS(=O)(=O)c1ccc(F)cc1)Nc1nc(-c2ccncc2)cs1`, the inhibition was -5.43% (inactive).

Turning to `O=C(CCS(=O)(=O)c1ccccc1)Nc1nc(-c2cccs2)cs1`, the inhibition is -56.6% (inactive).
